# This is part of a sample that, as a whole, favours compounds with a hit. Of some 83,000 tested, about 20% had one in any assay.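 How to read the values: 0–100, growth inhibition (40 = 60% inhibited); 0, no net growth; -100 to 0, cell death (-40 = 40% of starting cells died; -100 = all dead).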 Values without a mark were called inactive. The source made the active and inactive calls. The calls were made as follows: active = growth percent below 10; inactive = the rest.
# What was measured:
# Test in all cases: NCI-60 one-dose screen, 48 h (100 = growth as untreated, 0 = no growth, -100 = all killed)
# Conditions in all cases: 10 µM unless noted
# T-47D breast = test system: T-47D breast
# BT-549 breast = test system: BT-549 breast
# MDA-MB-435 melanoma = test system: MDA-MB-435 melanoma
# SW-620 colon = test system: SW-620 colon
# MCF7 breast = test system: MCF7 breast
# HCT-116 colon = test system: HCT-116 colon
# KM12 colon = test system: KM12 colon
# HCC-2998 colon = test system: HCC-2998 colon
Structure (SMILES),growth (T-47D breast),growth (BT-549 breast),growth (MDA-MB-435 melanoma),growth (SW-620 colon),growth (MCF7 breast),growth (HCT-116 colon),growth (KM12 colon),growth (HCC-2998 colon)
NCCNc1nc(Nc2ccc(-c3nc4ccccc4[nH]3)cc2)c2cn[nH]c2n1,60.8%,80.2%,94%,28.4%,39.2%,14.9%,25.2%,
COC(=O)c1ccc(NC(=O)c2ccc(-c3cccc([N+](=O)[O-])c3)o2)cc1,96.4%,98.9%,101%,101%,76.8%,,,102%
C[n+]1ccccc1/C=C/c1ccc2cccc(O)c2n1,97.6%,97.6%,114%,52.1%,97.3%,,41.1%,95.2%
Nc1n[nH]c2ccc([C@@H]3Nc4cc5c(cc4[C@H]4C6CCC(C6)[C@@H]34)C(=O)NC5)cc12 (stereo not given in full),76.9%,-0.949% (active),-21.5% (active),18.5%,17.2%,,8.14% (active),17.1%
Cc1oc(-c2ccc(Cl)cc2Cl)cc1C(=O)Nc1nccs1,70.3%,107%,100%,94.4%,60.8%,,98.7%,109%
COc1ccc(/C=C/C(=O)c2ccc(O)c(CN3CCN(c4cc5c(cc4F)c(=O)c(C(=O)O)cn5C4CC4)CC3)c2)cc1,37.6%,17.7%,28.3%,17.5%,8.68% (active),,24.8%,43.5%
Cc1cc(N2CCCCCC2)nc(NC2CCCC(Nc3ccnc4cc(Cl)ccc34)C2)n1 (stereo not given),-50.3% (active),-85.1% (active),-87.7% (active),-76.9% (active),-56.8% (active),,-75.5% (active),-80.3% (active)
CC(C)(C)N1CCC1CN (stereo not given),96.3%,118%,104%,104%,126%,99.5%,107%,
CCC#CC[C@H](O)C/C=C1/C(=O)C=C[C@@H]1C/C=C\CCCC(=O)OC,5.68% (active),-0.591% (active),1.89% (active),-12.5% (active),15.1%,-49.7% (active),-49% (active),
Cn1cc(-c2nonc2-c2cn(C)c3ccc(F)cc23)c2cc(F)ccc21,64.7%,68.6%,-4.48% (active),22.2%,27.9%,,33%,73%
Oc1cccc(-c2nc(N3CCOCC3)c3c4c(sc3n2)CCCC4)c1,9.18% (active),45.4%,59.7%,63.3%,42%,,62.6%,81.9%
C=CC(=O)Nc1cccc(-c2nc(SC)nc(Nc3cccc(OC)c3)c2C#N)c1,38.5%,45.4%,43.4%,89.1%,52.2%,,87.9%,82.3%
O=C1c2cccc3cccc(c23)C(=O)N1CCCCCN1CCN(CCCCCOc2ccc(-c3nc4ccc(N5CCOCC5)cc4[nH]3)cc2)CC1,0.907% (active),29.9%,36.4%,17.1%,-25.7% (active),73%,20.6%,
N#Cc1nnn(-c2ccc(S(N)(=O)=O)cc2)c1NC(=O)CCl,95.2%,97.1%,99.6%,102%,90.9%,,94.9%,106%
COc1cc(C=Nc2oc(-c3ccccc3)c(-c3ccccc3)c2C#N)cc(CN2CCCCC2)c1O,86.8%,111%,103%,104%,94%,,100%,102%
CC(C)(O)c1cn(CCCCN2C(=O)C(=O)c3ccccc32)nn1,99.5%,110%,101%,99.6%,93.9%,,101%,103%

Structure (SMILES),growth (T-47D breast),growth (BT-549 breast),growth (MDA-MB-435 melanoma),growth (SW-620 colon),growth (MCF7 breast),growth (HCT-116 colon),growth (KM12 colon),growth (HCC-2998 colon)
CC[C@]1(O)C[C@@H]2CN(CCc3c([nH]c4ccccc34)[C@@](C(=O)OC)(c3cc4c(cc3OC)N(C)[C@H]3[C@@](O)(C(N)=O)[C@H](O)[C@]5(CC)[C@@H]6C[C@@H]6CN6CC[C@]43[C@@H]65)C2)C1,92.9%,11.5%,-40% (active),26.7%,18.9%,,,24.9%
COc1ccc2c(c1)C(=O)/C(=C/c1cccnc1)CC2,80.2%,101%,89.5%,102%,45.3%,81.2%,66.2%,
CC(=O)O[C@H]1C(=O)[C@@]2(C)[C@H]([C@H](OC(=O)c3ccccc3)[C@]3(O)C[C@H](OC(=O)[C@H](OC(=O)CCC(=O)OC4CCC(S/N=C(N)/N=C(\N)N(C)C)CC4)[C@@H](NC(=O)c4ccccc4)c4ccccc4)C(C)=C1C3(C)C)[C@]1(OC(C)=O)CO[C@@H]1C[C@@H]2O (stereo not given in full),46.7%,35.9%,5.75% (active),41.7%,19.3%,6.14% (active),10.7%,
CC1=CC(C)(C)Nc2ccc(Cc3ccc4c(c3)C(C)=CC(C)(C)N4)cc21,76.2%,80.1%,120%,130%,84.2%,83.5%,105%,
COc1ccc(-n2nc(C)c3c(Nc4ccc(NC(=O)Nc5cccc(C(F)(F)F)c5)cc4)ncnc32)cc1,-13.9% (active),25.2%,6.96% (active),12.4%,2.15% (active),,,14.1%
CCOc1nc(-c2ccccc2)cc2c(O)c(C(=O)N/N=C/c3ccc(O)cc3O)[nH]c(=O)c12,34.3%,58.9%,48.3%,44.6%,46.3%,18.6%,42.3%,
Cc1cc(C)nc(SC2=C(Nc3cccc(Cl)c3)C(=O)N(Cc3ccccc3)C2=O)n1,22.2% [30 µM],65.5% [30 µM],61.4% [30 µM],72% [30 µM],49.8% [30 µM],43.5% [30 µM],83.7% [30 µM],
CCN1CCN(c2nc(NCCNc3ccnc4cc(Cl)ccc34)c3ccccc3n2)CC1,-10.8% (active),51.8%,-66.2% (active),1.44% (active),18.6%,,7.58% (active),35.8%
COc1ccc(/C=C/c2nc3ccccc3nc2/C=C/c2ccc(OC)cc2)cc1,78.1%,104%,88.4%,92.6%,80.9%,,,104%
O=C1Nc2c(ccc(Cl)c2Cl)/C1=C\c1ccc(C(F)(F)F)cc1,77.2%,75.2%,95.4%,67.1%,52.1%,,71.2%,92.4%
Cc1ccc2c(C(C[N+](=O)[O-])c3ccco3)c(-c3ccccc3)[nH]c2c1 (stereo not given),16.1%,53.3%,-34% (active),17.1%,16.5%,,20.2%,70%
COc1ccc2c(c1)C(=O)/C(=C/c1ccccn1)CC2,54.2%,96.4%,57.4%,57.5%,15.1%,26.3%,-10% (active),
OCCNc1nccc(N2CCN(c3ccnc4cc(Cl)ccc34)CC2)n1,69%,68.3%,7.31% (active),44.4%,34.2%,,60.8%,86.4%
COc1cccc2c1C(=O)c1c(O)c3c(c(O)c1C2=O)C[C@](O)(C(=O)CO)C[C@H]3O[C@@H]1C[C@@H](NC(=O)CCCCCN(C)C2(c3ccc(F)cc3)CC3CCC2C3)[C@H](O)[C@@H](C)O1 (stereo not given in full),86.3%,52%,-17.9% (active),-74.9% (active),-46.2% (active),-91.8% (active),-68.5% (active),
O=C(Nc1ccccc1Cl)c1ccc(NC2=C(Cl)C(=O)N(C3CCCCC3)C2=O)cc1,38.7% [30 µM],60.5% [30 µM],49.6% [30 µM],56.7% [30 µM],34.7% [30 µM],111% [30 µM],64.9% [30 µM],
COc1cc2c(cc1O)CC[C@@H]1[C@@H]2CC[C@]2(C)[C@@H](OCCN(C)C)CC[C@@H]12,58.3%,43.5%,-56.8% (active),13.1%,37.1%,7.27% (active),24.2%,
